The whole screen tested about 68,000 compounds, of which about 2,700 (4%) showed an effect of 50% or more. This excerpt belongs to a sample that is enriched for strong results.

This assay deals with Plasmodium berghei. Description: Screen against P. berghei liver stage (PbLuc), transformed with Luciferase, at 2uM. As to conditions: tested at 2 uM. It counts as functional, HepG2.
As for `CCc1nc(CN2CCCN(C(=O)c3cc(C)on3)CC2)cs1`, the INHIBITION is -24.11%. For `CCn1c(CN2CCC(O)(C(=O)OC)CC2)nc2c(F)cccc21`, the INHIBITION is on record as 54.32%. For `CCc1c(C(=O)NCC(=O)OCC2CC2)cnn1-c1ccc(C)cc1`, the INHIBITION is -14.3%. The result for `CC(C)C(=O)N1CCC12CCCN(C(=O)c1ccnnc1)C2` (stereo unspecified) reads -40.36%; that for `N#Cc1ccc(CNc2ncc(C#N)cc2Cl)cc1`, 51.88%. The result for `Cc1cc(C2CCCN(C(=O)CCc3cscn3)C2)n[nH]1` (stereo unspecified) reads -0.13%; that for `Cc1cc(CN2CCOC(CN(C)C)C2)no1` (stereo unspecified), 16.64%; that for `CC(C)CN1CCC2(CC1)C(=O)Nc1ccc(C(=O)N(C)C)cc12`, 11.28%.

Turning to `Cn1ccc(C(=O)NCc2ccc(N3CCCCC3)nc2)cc1=O`, the INHIBITION worked out at 26.06%. The result for `CNC(=O)C(C)(C)N1CCC[C@H]1C(=O)NC1CC1` reads 24.91%; that for `CC1CN(C(=O)c2cnn(-c3ccccn3)c2C(C)C)CC(C)(C)O1` (stereo unspecified), -4.15%; that for `COCCn1cncc1CN1CCCC(C(=O)Cc2ccccc2)C1` (stereo unspecified), 58.09%. Regarding `Cc1nn(C)c(C)c1C1CCCN1CC(=O)NCc1ccccn1` (stereo unspecified), the INHIBITION was -29.54%. The same measure for `Cc1nc2ccc(-n3ncnc3[C@@H]3CCCN3S(C)(=O)=O)cc2s1`: -35.1%. The same measure for `CCc1[nH]c2c(CNC(=O)C3CNC(=O)C3)cc(C)cc2c1C` (stereo unspecified): 53.05%; for `CC(C)c1nnc2n1CCN(Cc1ccc3c(c1)OCO3)CC2`: -21.23%.

For the compound `CCN1CCn2c(-c3cccc(F)c3)cnc2C12CCN(C(C)=O)CC2`, the INHIBITION is -13.68%.

Turning to `CN1CCOC(CNCC(=O)NCCc2ccc(F)cc2)C1` (stereo unspecified), the INHIBITION amounted to -8.14%. For `CN(Cc1noc(C2CC2)n1)C1CCN(CCn2cc(C#N)cn2)C1` (stereo unspecified), the INHIBITION is recorded as -9.17%. The result for `CCCC1CCCN(C(=O)Nc2cccnc2OC)CC1` (stereo unspecified) reads 0.73%; that for `CCOc1c(F)cccc1C(=O)N(c1cccnc1)C(C)C`, -56.64%; that for `O=C([C@H]1COC[C@H]2CN(C3CCCC3)C[C@H]21)N1CCOCC1`, 12.4%.

Take `Cn1ccc(CN2CCC(NC(=O)C3CCCCC3)CC2)cc1=O`: the INHIBITION is -24.26%.

`Cn1ccnc1CN1CCN(CC(O)c2ccc(F)cc2)CC1` (stereo unspecified): the INHIBITION stood at -10.66%. The same measure for `Cc1ccc(C(CCNCCN(C)C)C2CCOC(C)(C)C2)cc1` (stereo unspecified): 26.52%.

Take `Nc1ncc(-c2ccc(F)cc2)c(C2CCCNC2)n1` (stereo unspecified): the INHIBITION is on record as 54.2%. The result for `CCS(=O)(=O)N1CCc2nc(N3CCOCC3)nc(N(C)C)c2CC1` reads 21.57%; that for `Cc1nc(N2CCN(C(=O)c3ccncc3)CC2)c2c(n1)c(C)nn2C`, 4.87%; that for `COC(=O)[C@H](CSC)Nc1nc(C2CCCC2)nc2c1cnn2C`, 43.28%. The result for `Cn1ccc2c(C(=O)N3CCC(C(N)=O)CC3)cccc21` reads 40.31%; that for `CC(C)Nc1cc(N2CCC(n3cc(C4CCCC4)nn3)CC2)ncn1`, -1.21%. The same measure for `CCC1CCCCN1Cc1ncc(C(C)(C)C)o1` (stereo unspecified): 70.27%; for `Cn1ccnc1-c1nc(N2CCCCC2)ncc1-c1ccccc1F`: -29.24%; for `COC1CCN(C(=O)CCc2c(C)nc3ccnn3c2C)CC1`: -3.38%. As to `CN(Cc1cnn(C)c1)S(=O)(=O)N1CCCCCC1`, the INHIBITION is recorded as 47.68%. The result for `COCCCN1CCc2cncnc2C1` reads -12.48%; that for `COc1ccccc1OCc1cc(C(=O)N2CCC(NC(C)=O)C2)n[nH]1` (stereo unspecified), -49.85%; that for `COc1cc(COCC2CCN(Cc3ccccn3)CC2)cc(OC)c1`, 5.98%. The result for `COC(=O)CCC(=O)Nc1ccc(Br)c(C)n1` reads 11.88%; that for `COCCC1COC2(CCN(C(=O)c3ccncc3)CC2)C1` (stereo unspecified), 2.5%; that for `Cc1cc(C(=O)NCCc2cn3nc(C)sc3n2)c(C)o1`, 55.66%. In the case of `CCN1CC2(CC1=O)CN(Cc1ccco1)CCN(C(=O)C(C)C)C2` (stereo unspecified), the INHIBITION is listed as -47.39%. The same measure for `Cn1cc(CN2CCc3nc4sccc4c(=O)n3CC2)cn1`: 35.7%; for `CC1COCCN1Cc1nc(-c2ccc(F)cc2)no1` (stereo unspecified): -24.5%; for `Cc1cn(CCn2ccnc2-c2sccc2C)nn1`: 59.08%.

In the case of `COC(=O)CCC(=O)NC1CCCc2cc(OC(F)F)ccc21` (stereo unspecified), the INHIBITION is reported as -41.81%. Consider `COCCN1CCC2(CC1)CC(Nc1ccc(C)nn1)CO2` (stereo unspecified), for which the INHIBITION is on record as 7.72%. The same measure for `CC(=O)N1CC2(CCNCC2)c2cc(Cl)ccc21`: 62.25%; for `Cc1cnn(CC2CN(CC(=O)N(C)Cc3ccsc3)CCO2)c1` (stereo unspecified): 47.84%. The same measure for `CCC1(CC)Cc2ccccc2-c2nc(CN(C)C)nc(O)c21`: 29.02%; for `CC(C)n1ccc(C(=O)NCC(O)c2c(Cl)cccc2Cl)n1` (stereo unspecified): -6.2%.

For the origin of these results see ChEMBL document CHEMBL4513216, “Probing the Open Global Health Chemical Diversity Library for Multistage-Active Starting Points for Next-Generation Antimalarials” (ACS Infect Dis, 2020).
